PubChem BioAssay (NCI)
Compounds without any hit were thinned out: in the full panel of roughly 83,000, 20% have a hit.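 Treatment: one concentration, 48 hours, 96-well format. Scoring: percent growth, with anything below 10 considered active.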 Active and inactive are the calls of the source.

What was measured:
Assay in all cases: NCI-60 one-dose screen, 48 h (100 = growth as untreated, 0 = no growth, -100 = all killed)
HCT-15 colon = conditions: 10 µM unless noted
HT29 colon = conditions: 10 µM unless noted
SNB-75 CNS = conditions: 10 µM unless noted
SNB-19 CNS = conditions: 10 µM unless noted
U251 CNS = conditions: 10 µM unless noted
PC-3 prostate = conditions: 10 µM unless noted
SK-MEL-5 melanoma = conditions: 10 µM unless noted
UACC-62 melanoma = conditions: 10 µM unless noted
LOX IMVI melanoma = conditions: 10 µM unless noted
SK-MEL-28 melanoma = conditions: 10 µM unless noted
SK-MEL-2 melanoma = conditions: 10 µM unless noted
EKVX NSCLC = conditions: 10 µM unless noted
SN12C renal = conditions: 10 µM unless noted
UO-31 renal = conditions: 10 µM unless noted
TK-10 renal = conditions: 10 µM unless noted
ACHN renal = conditions: 10 µM unless noted
CAKI-1 renal = conditions: 10 µM
A498 renal = conditions: 10 µM unless noted
CCRF-CEM leukemia = conditions: 10 µM unless noted
MOLT-4 leukemia = conditions: 10 µM unless noted

Measured: growth

O=C(NCCCNc1cc(-c2cn(-c3ccccc3)nc2-c2cccc(O)c2)ccn1)Nc1ccc(F)cc1
inactive: SNB-19 CNS 26.9% | PC-3 prostate 16% | EKVX NSCLC 33.8% | SN12C renal 31.1% | TK-10 renal 65% | ACHN renal 24.8% | CAKI-1 renal 12.8% | CCRF-CEM leukemia 11%
active: HCT-15 colon -11.7% | HT29 colon 3.6% | SNB-75 CNS 6.84% | U251 CNS 3.22% | SK-MEL-5 melanoma -55% | UACC-62 melanoma 8.05% | LOX IMVI melanoma 6.07% | SK-MEL-28 melanoma -61.3% | SK-MEL-2 melanoma -4.51% | UO-31 renal 6.93% | A498 renal -6.39% | MOLT-4 leukemia 4.57%

COCCC[C@H]1O[C@@](O)([C@H](C)[C@@H]2CC(OC)C(O)/C=C(C)/C=C(C)/C=C(\C)C(OC3O[C@@H](C)[C@H](O)C(O)[C@@H]3O)C(C)/C=C(C)/C=C(OC)/C=C(\C)C(=O)O2)C(OC)C(O)[C@]1(C)O[C@H]1C[C@@H](O)[C@H](O[C@H]2C[C@](C)(O)[C@H](O)C(C)O2)C(C)O1 (stereo not given in full)
inactive: HCT-15 colon 57.5% | HT29 colon 67% | SNB-75 CNS 35.3% | SNB-19 CNS 38.8% | U251 CNS 47% | PC-3 prostate 27.8% | UACC-62 melanoma 58.4% | LOX IMVI melanoma 76.4% | SK-MEL-28 melanoma 84.2% | SK-MEL-2 melanoma 50.6% | EKVX NSCLC 21.6% | SN12C renal 68.3% | UO-31 renal 25.7% | TK-10 renal 49.9% | ACHN renal 67.7% | CAKI-1 renal 73.8% | A498 renal 56% | CCRF-CEM leukemia 53.9% | MOLT-4 leukemia 47.8%
active: SK-MEL-5 melanoma 7.32%

C#C[C@]1(O)CC[C@H]2[C@@H]3CC=C4c5sc(-c6cccc(F)c6)nc5CC[C@]4(C)[C@H]3CC[C@@]21C
inactive: HCT-15 colon 53.5% | HT29 colon 78.4% | SNB-75 CNS 70% | SNB-19 CNS 87.3% | U251 CNS 75% | PC-3 prostate 68.7% | SK-MEL-5 melanoma 96.4% | UACC-62 melanoma 74.9% | LOX IMVI melanoma 80.8% | SK-MEL-28 melanoma 81.1% | SK-MEL-2 melanoma 91.9% | EKVX NSCLC 83.5% | SN12C renal 89.6% | UO-31 renal 82% | TK-10 renal 121% | ACHN renal 85.4% | CAKI-1 renal 92.4% | A498 renal 101% | CCRF-CEM leukemia 75.1% | MOLT-4 leukemia 53.1%

COC(=O)Nc1ccc(-c2nc(-c3cccc(O)c3)c(-c3ccnc(Br)c3)[nH]2)cc1
inactive: HCT-15 colon 51% | HT29 colon 73.7% | SNB-19 CNS 56.2% | U251 CNS 47% | PC-3 prostate 23.7% | SK-MEL-5 melanoma 61.2% | UACC-62 melanoma 23.7% | LOX IMVI melanoma 38% | SK-MEL-28 melanoma 58.7% | SK-MEL-2 melanoma 77.8% | EKVX NSCLC 68.5% | SN12C renal 60.4% | UO-31 renal 42.9% | TK-10 renal 73.5% | ACHN renal 60.4% | CAKI-1 renal 45.6% | A498 renal 73.4% | CCRF-CEM leukemia 22.8% | MOLT-4 leukemia 21.5%
active: SNB-75 CNS 3.12%

O=C(N/N=C\c1ccc(Cl)cc1)c1ccc2nc(-c3ccc(Br)cc3)[nH]c2c1
active: HCT-15 colon -25.2% | HT29 colon -52% | SNB-19 CNS 5.18% | U251 CNS -70.6% | PC-3 prostate -23.7% | UACC-62 melanoma 8.2% | LOX IMVI melanoma -80.5% | SK-MEL-28 melanoma -14.7% | EKVX NSCLC 0.288% | SN12C renal -14.6% | TK-10 renal -26.8% | ACHN renal -12.6% | CAKI-1 renal -17.8%
inactive: SNB-75 CNS 49.9% | SK-MEL-5 melanoma 22.2% | SK-MEL-2 melanoma 82.7% | UO-31 renal 15.9% | A498 renal 65.4% | CCRF-CEM leukemia 26.3% | MOLT-4 leukemia 11.6%

Cn1c2ccccc2c2c3c(c4c5ccc(Br)cc5oc4c21)C(=O)N(O)C3=O
active: LOX IMVI melanoma -88.8% | UO-31 renal -91.6% | A498 renal -6.15% | MOLT-4 leukemia 7.13%
inactive: HCT-15 colon 74.6% | HT29 colon 86.6% | SNB-75 CNS 54.3% | SNB-19 CNS 69.5% | U251 CNS 60.5% | PC-3 prostate 65.8% | SK-MEL-5 melanoma 75.6% | UACC-62 melanoma 49.2% | SK-MEL-28 melanoma 105% | SK-MEL-2 melanoma 98.6% | EKVX NSCLC 96.6% | SN12C renal 92.7% | TK-10 renal 101% | ACHN renal 69.5% | CAKI-1 renal 40.4% | CCRF-CEM leukemia 14.6%

O=C(CSc1nnc(-c2ccc(Cl)cc2)n1-c1ccccc1)Nc1ccc(F)cc1
inactive: HCT-15 colon 94.6% | HT29 colon 87% | SNB-75 CNS 117% | SNB-19 CNS 59.7% | PC-3 prostate 99.9% | SK-MEL-5 melanoma 96.4% | UACC-62 melanoma 82.4% | LOX IMVI melanoma 49.2% | SK-MEL-28 melanoma 95.8% | SK-MEL-2 melanoma 111% | EKVX NSCLC 90.6% | SN12C renal 62.6% | UO-31 renal 97.5% | TK-10 renal 88.7% | ACHN renal 24.7% | CAKI-1 renal 70.9% | A498 renal 69.8% | CCRF-CEM leukemia 91.8% | MOLT-4 leukemia 103%
active: U251 CNS 6.66%

Cn1ccnc1C(=O)/C=C/c1ccc(C(=O)Nc2ccc(NC(=O)CCNC(=O)c3csc(Br)n3)cc2)cc1
inactive: HCT-15 colon 28.6% | HT29 colon 13.2% | SNB-75 CNS 71.2% | SNB-19 CNS 60.6% | U251 CNS 23.9% | PC-3 prostate 48% | SK-MEL-5 melanoma 98.8% | UACC-62 melanoma 68.3% | LOX IMVI melanoma 11.5% | SK-MEL-28 melanoma 89.3% | SK-MEL-2 melanoma 109% | EKVX NSCLC 69.9% | SN12C renal 40.2% | UO-31 renal 46.6% | TK-10 renal 89.7% | ACHN renal 61.8% | CAKI-1 renal 29.3% | A498 renal 100% | CCRF-CEM leukemia 12.9% | MOLT-4 leukemia 70.3%

Cc1cc(O)c2c(c1)C(=O)C(c1c(C)cc3c(c1O)C(=O)C=CC3=O)=CC2=O
inactive: HCT-15 colon 46.5% | HT29 colon 65.3% | SNB-75 CNS 92.3% | SNB-19 CNS 99.9% | U251 CNS 94% | PC-3 prostate 82.9% | SK-MEL-5 melanoma 102% | UACC-62 melanoma 61.5% | LOX IMVI melanoma 61.3% | SK-MEL-28 melanoma 71.2% | SK-MEL-2 melanoma 123% | EKVX NSCLC 100% | SN12C renal 74.7% | TK-10 renal 14.2% | CAKI-1 renal 13.8% | A498 renal 122% | CCRF-CEM leukemia 19.3% | MOLT-4 leukemia 41.4%
active: UO-31 renal -14.9% | ACHN renal -8.41%

CCOC(=O)Nc1cccc(-n2cnc3cc(-c4ccc(O)cc4)ccc32)c1
active: HCT-15 colon 9.71% | HT29 colon 5.49% | SNB-75 CNS 3.54% | SK-MEL-5 melanoma 9.15% | A498 renal -25.1%
inactive: SNB-19 CNS 27.1% | U251 CNS 19.1% | PC-3 prostate 29.9% | UACC-62 melanoma 35.8% | LOX IMVI melanoma 41.2% | SK-MEL-28 melanoma 63.8% | SK-MEL-2 melanoma 15.8% | EKVX NSCLC 42.7% | SN12C renal 31.2% | UO-31 renal 26.4% | TK-10 renal 57.1% | ACHN renal 19.9% | CAKI-1 renal 33% | CCRF-CEM leukemia 24.5% | MOLT-4 leukemia 10.6%

O=S(=O)(Nc1ccc2c(c1)OC(F)(F)O2)c1ccc(-c2cnc(C3CC3)o2)cc1
inactive: HCT-15 colon 26.2% | HT29 colon 17.2% | SNB-75 CNS 19% | SNB-19 CNS 47% | U251 CNS 32.6% | PC-3 prostate 45.3% | SK-MEL-5 melanoma 38% | UACC-62 melanoma 29.4% | LOX IMVI melanoma 37.7% | SK-MEL-28 melanoma 58.3% | SK-MEL-2 melanoma 41.3% | EKVX NSCLC 58% | SN12C renal 52.8% | UO-31 renal 56.7% | TK-10 renal 84.3% | ACHN renal 57.1% | CAKI-1 renal 17.5% | A498 renal 23.2% | CCRF-CEM leukemia 24.1% | MOLT-4 leukemia 30.3%

O=C1c2cc(Br)ccc2-n2c1nc1cc(Br)ccc1c2=O
inactive: HCT-15 colon 64.8% | HT29 colon 74.3% | SNB-75 CNS 68.3% | SNB-19 CNS 84.6% | U251 CNS 91.9% | PC-3 prostate 60.9% | SK-MEL-5 melanoma 60.6% | UACC-62 melanoma 85.7% | LOX IMVI melanoma 63.9% | SK-MEL-28 melanoma 88.9% | SK-MEL-2 melanoma 73.4% | EKVX NSCLC 59.5% | SN12C renal 76.6% | UO-31 renal 62.6% | TK-10 renal 149% | ACHN renal 79% | CAKI-1 renal 78.7% | A498 renal 125% | CCRF-CEM leukemia 71.9% | MOLT-4 leukemia 67.7%

O=c1oc2ccc(-c3ccc(F)cc3F)cc2c(=O)n1-c1ccc(F)c(F)c1
inactive: HT29 colon 88.8% | SNB-75 CNS 14.9% | SNB-19 CNS 12.2% | U251 CNS 11.9% | PC-3 prostate 13.3% | LOX IMVI melanoma 17.8% | SK-MEL-28 melanoma 19.9% | TK-10 renal 10.8% | CCRF-CEM leukemia 16.4%
active: HCT-15 colon 3.09% | SK-MEL-5 melanoma -77.4% | UACC-62 melanoma -12.8% | SK-MEL-2 melanoma -14.3% | EKVX NSCLC 9.2% | SN12C renal 2.02% | UO-31 renal -12.4% | ACHN renal 2.6% | CAKI-1 renal -15.4% | A498 renal -42.6% | MOLT-4 leukemia 6.43%

O=C(O)CNS(=O)(=O)c1ccc(Oc2ccc(S(=O)(=O)NCC(=O)O)cc2)cc1
inactive: HCT-15 colon 102% | HT29 colon 99.3% | SNB-75 CNS 66.6% | SNB-19 CNS 98.1% | U251 CNS 99.3% | PC-3 prostate 98.6% | SK-MEL-5 melanoma 101% | UACC-62 melanoma 99% | LOX IMVI melanoma 99.8% | SK-MEL-28 melanoma 101% | SK-MEL-2 melanoma 104% | EKVX NSCLC 96.9% | SN12C renal 93.5% | UO-31 renal 91.4% | TK-10 renal 101% | ACHN renal 98.9% | CAKI-1 renal 91.4% | A498 renal 69.9% | CCRF-CEM leukemia 100% | MOLT-4 leukemia 95.7%

O=C(C[n+]1ccnc2ccccc21)c1ccc(O)c(O)c1
inactive: HCT-15 colon 12.8% | HT29 colon 18.3% | SNB-75 CNS 98.2% | SNB-19 CNS 80.8% | U251 CNS 63.8% | PC-3 prostate 44.7% | SK-MEL-5 melanoma 81.6% | UACC-62 melanoma 54.6% | SK-MEL-28 melanoma 63.3% | SK-MEL-2 melanoma 77.7% | EKVX NSCLC 94.2% | SN12C renal 59.5% | UO-31 renal 40.3% | TK-10 renal 43.1% | ACHN renal 17.8% | CAKI-1 renal 69.8% | A498 renal 87.7% | MOLT-4 leukemia 11.6%
active: LOX IMVI melanoma 8.68% | CCRF-CEM leukemia 4.57%
